These results are taken from PubChem BioAssay (NCI).

This is part of a sample that, as a whole, favours compounds with a hit. Of some 83,000 tested, about 20% had one in any assay.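 Compound tested at a single concentration for 48 hours in 96-well plates; a percent growth value below 10 was scored as active.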 A number with no mark means an inactive call. Calls of active or inactive are those of the source.

The subject of the experiment is MDA-MB-468 breast. In words: NCI-60 one-dose screen, 48 h (100 = growth as untreated, 0 = no growth, -100 = all killed). To be noted: 10 µM unless noted.
For `N#Cc1c(-c2cccs2)cc(-c2cccnc2)[nH]c1=O`, the growth was 101%.
Consider `COc1ccc(OC)c(/C=C2\Oc3cc(OCCN4CCCC4)ccc3C2=O)c1`, for which the growth is 98.9%.
`Cc1cc(C(=O)Nc2ccc3cc(CN4CCOCC4)ccc3n2)c(C)n1-c1ccccc1`: the growth is 26.7%.
Consider `COCCNc1ccc2ncc(C#Cc3cncc(C(=O)Nc4ccc(CN5CCN(C)CC5)c(C(F)(F)F)c4)c3)n2n1`, for which the growth is -59.9% (active).
In the case of `Clc1ccc2c(NCCNc3nc(Cl)nc4ccccc34)ccnc2c1`, the growth is -88.6% (active).
On to `O=C(CCN1CCCC1)c1ccc([N+](=O)[O-])cc1`, for which the growth is 85.3%.
For `CC(C)=CCC/C(C)=C/CC/C(C)=C/CC/C(C)=C/CSC[C@H](NC(=O)CCCCCN1CCN(C)CC1)C(=O)NC1CCCCC1`, the growth was 79.2%.
Take `CN1C(=O)C2(Nc3cc(Cl)ccc3S2)c2cc(Cl)ccc21` (stereo not given): the growth is 106%.
The result for `COc1ccc(CN2c3ccccc3Sc3ccccc32)cc1F` reads -0.673% (active).
Regarding `c1ccc(COc2ccc(Nc3ncnc4c3cnn4-c3ccccc3)cc2)cc1`, the growth is 93.1%.
With `CCN(CC)CCCOc1cccc2c1C(=O)c1cccc(OCCCN(CC)CC)c1C2=O`, the growth is 35.5%.
As for `N#Cc1cccc(F)c1`, the growth is 111%.
In the case of `Cc1nc(-n2[nH]c(=O)ccc2=O)sc1N=Nc1ccccc1`, the growth is 93.8%.
As for `COC(=O)[C@@]1(C)CC[C@]2(C)CC[C@]3(C)C(=CC(=O)[C@@H]4[C@@]5(C)Cc6c(n(CC#CCN7CCN(C)CC7)c7ccccc67)C(C)(C)[C@@H]5CC[C@]43C)[C@@H]2C1`, the growth was 69.1%.
The result for `CC(=O)C1=C(C)NC(NNC(N)=S)=NC1c1ccccc1` (stereo not given) reads 100%.
Turning to `C=C1CC2(OC1=O)C(=O)N(C)c1ccc(I)cc12` (stereo not given), the growth is -79.2% (active).
On to `CC1(C)C(N)=Nc2cc(OCCCN3Cc4ccc(OCCc5cn(CC(=O)N6CCC(CCN7CCCC7)CC6)nn5)cc4C3)c(OCC3CC3)cc21`, for which the growth was 108%.
As for `Cc1cc(C)cc(Nc2cc(C)nc3nc(C(F)(F)F)nn23)c1`, the growth was 25.5%.
The result for `COc1c(C(=O)/C=C/c2ccc(C)o2)c(O)cc2occc12` reads 30.7%.
Turning to `COc1cc(/C(C#N)=C/c2ccc3c(c2OC)OCO3)cc2c1OCO2`, the growth is 9.19% (active).
As for `Cc1nc(-c2ccccc2O)ccc1C(=O)N=Nc1c(O)[nH]c2ccc(Br)cc12`, the growth was 90.2%.
On to `CCCCn1c(Cc2ccc(Cl)cc2)nc2cc(OC)c(OC)cc2c1=O`, for which the growth was 58.6%.
In the case of `CCCCCc1cc[n+](CC(=O)c2ccc(Cl)cc2)cc1`, the growth was 65.9%.
In the case of `COc1ccc(/C=C\c2cc(OC)c(OC)c(OC)c2)cc1OCC(=O)Nc1nc2ccccc2s1`, the growth was 9.63% (active).
Regarding `COc1ccc(-c2cc(=O)oc3c4c(ccc23)OCN(Cc2ccc(F)cc2)C4)cc1`, the growth is 16.1%.
For the molecule `COc1cc(-c2nn(-c3ccc(NC(=O)c4ccc(Cl)c(Cl)c4)cc3)cc2-c2ccncc2)ccc1Cl`, the growth was 78.3%.
For the molecule `CCN(CC)CCOC(COc1cc(C)cc(C)c1)COc1cc(C)cc(C)c1`, the growth was 9.41% (active).
For `O=C1CCCC1[n+]1ccccc1` (stereo not given) the value was 120%.
For `CCNC(=O)Oc1ccc(/C(=C(/C)c2ccccc2)c2ccc(OCCN3CCCCCC3)cc2)cc1`, the growth is -16.9% (active).
For `CC1=NN(c2nc(-c3ccc(Cl)cc3)c(C#N)c(N3CCOCC3)n2)C(=O)C1` the value was 98.3%; for `N=C(N)c1ccc(-c2ccc(-c3ccccc3)s2)cc1F`, -78.4% (active).
For `COc1ccc(/C=C2\CCCC3=C2NC(N)=NC3c2ccc(OC)cc2)cc1` (stereo not given) the value was -5.61% (active); for `O=c1c2ccccc2oc2ccc(OCCCCCCN3CCCCCC3)cc12`, 20.2%; for `CC(=O)OCC(=O)[C@@]1(O)CC[C@H]2[C@@H]3CC[C@@H]4C[C@H](O)CC[C@]4(C)[C@H]3C(=O)C[C@@]21C`, 98.1%.
As for `NC(=O)CSc1oc(-c2ccccc2)nc1S(=O)(=O)c1ccc(Br)cc1`, the growth was 73.9%.
The result for `C=CCOc1cccc(/C=C2\SC(=S)N(C3CC(=O)N(c4ccc(Br)cc4)C3=O)C2=O)c1` (stereo not given) reads 111%.
As to `Cc1cccc2nc3ccccc3c(Nc3ccc(NS(C)(=O)=O)cc3)c12`, the growth is 67.9%.
With `Brc1ccc2[nH]cc(-c3nc(-c4c[nH]c5ncccc45)cs3)c2c1`, the growth is 43.6%.
Consider `CCN1C(=O)N(CC)C2Nn3c(s/c(=C\c4cccc(F)c4)c3=O)=NC21` (stereo not given), for which the growth is 17.8%.
Consider `C1=C(Cc2ccccc2)n2cnc3ncnc(c32)S1`, for which the growth was -11.8% (active).
